Reference: PubChem BioAssay (NCI)
Compounds without any hit were thinned out: in the full panel of roughly 83,000, 20% have a hit.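 A percent growth of 40 corresponds to 60% growth inhibition; 0 means no net growth; -100 means all cells died. Active threshold: below 10.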 Values without a mark were called inactive. Calls of active or inactive are those of the source.

Assays:
Assay in all cases: NCI-60 one-dose screen, 48 h (100 = growth as untreated, 0 = no growth, -100 = all killed)
Conditions in all cases: 10 µM unless noted
NCI-H23 lung = test system: NCI-H23 lung
NCI-H226 lung = test system: NCI-H226 lung
NCI-H322M lung = test system: NCI-H322M lung
HOP-62 NSCLC = test system: HOP-62 NSCLC
NCI-H460 lung = test system: NCI-H460 lung
HOP-92 NSCLC = test system: HOP-92 NSCLC
NCI-H522 lung = test system: NCI-H522 lung
A549/ATCC NSCLC = test system: A549/ATCC NSCLC
786-0 renal = test system: 786-0 renal
COLO 205 colon = test system: COLO 205 colon
DU-145 prostate = test system: DU-145 prostate
K-562 leukemia = test system: K-562 leukemia
MALME-3M melanoma = test system: MALME-3M melanoma
MDA-MB-231 breast = test system: MDA-MB-231 breast
RXF 393 renal = test system: RXF 393 renal
SF-268 CNS = test system: SF-268 CNS
SF-539 CNS = test system: SF-539 CNS
UACC-257 melanoma = test system: UACC-257 melanoma
M14 melanoma = test system: M14 melanoma
SF-295 CNS = test system: SF-295 CNS

Compound | growth (NCI-H23 lung) | growth (NCI-H226 lung) | growth (NCI-H322M lung) | growth (HOP-62 NSCLC) | growth (NCI-H460 lung) | growth (HOP-92 NSCLC) | growth (NCI-H522 lung) | growth (A549/ATCC NSCLC) | growth (786-0 renal) | growth (COLO 205 colon) | growth (DU-145 prostate) | growth (K-562 leukemia) | growth (MALME-3M melanoma) | growth (MDA-MB-231 breast) | growth (RXF 393 renal) | growth (SF-268 CNS) | growth (SF-539 CNS) | growth (UACC-257 melanoma) | growth (M14 melanoma) | growth (SF-295 CNS)
COc1ccc(/C=C2\N=C(c3ccccc3)N(c3cc(OC)c(OC)cc3C(=O)N3N=C(C)CC3=O)C2=O)cc1 | 102% | 90.1% | 118% | 97% | 94.4% | 78.2% | 82.6% | 104% | 98.9% | 112% | 95.2% | 81.5% | 126% | 87.4% | 93.5% | 91.4% | 94.6% | 128% | 97.9% | 
COC(=O)[C@@H]1[C@H]2C[C@H]3c4[nH]c5cc(OC)ccc5c4CCN3C[C@@H]2C[C@H](OC(=O)/C=C/c2ccnc(OC)c2)[C@H]1OC | 86.4% | 89.3% | 83.2% | 87% | 102% | 22.5% | 73.3% | 89% | 91.2% | 76.3% | 91.8% | 99.3% | 67.6% | -54.6% (active) | 92.4% | 84.1% | 90.1% | 78.3% | 93.2% | 
CCc1ccc(-c2ccc(Nc3ccccc3)nn2)cc1S(N)(=O)=O | 86% | 86.8% | 107% | 92.9% | 51.2% | 80.2% | 71.5% | 80.5% | 94.3% | 94.8% | 77.1% | 12.5% | 71.4% | 69.3% | 77.3% | 78.6% | 84.3% | 83.7% | 67.1% | 
COc1cc(-c2cc(-c3nc4ccc(F)cc4[nH]3)[nH]n2)cc(OC)c1OC | 15.8% | -11.1% (active) | 48.7% | 8.23% (active) | 33.5% | 25.8% | 9.45% (active) | 29% | 53.7% | 20.9% | 35.5% | 0.735% (active) | 7.29% (active) | 49.4% | 36.5% | 36.4% | 52.6% | 29.6% | 21.5% | 
[B-][N+](CC)(CC)c1ccccc1 | 105% | 106% | 96.9% | 101% | 110% | 81.9% | 96.5% | 102% | 105% | 102% | 106% | 105% | 98.1% | 119% | 115% | 103% | 97% | 105% | 88.6% | 
c1ccc(C2Cc3ccccc3C2=NC2CCCCC2)cc1 (stereo not drawn) | 98.1% | 100% | 102% | 113% | 116% | 68.4% | 88.8% | 103% | 97.5% | 115% | 115% | 99.6% | 116% | 97.2% | 110% | 102% | 89.3% | 110% | 91.7% | 
C/C(=N/NC(N)=S)C(=O)O | 101% | 90.1% | 103% | 107% | 99.3% | 107% | 95.9% | 76% | 102% | 119% | 102% | 55.3% | 102% | 91.1% | 116% | 101% | 101% | 61.1% | 97.4% | 
COc1cc2[nH]c(C(=O)c3cc(OC)c(OC)c(OC)c3)c(N)c2cc1C#CCO | 35.7% | 27.9% | 43.6% | 28.3% | 7.9% (active) | 21.6% | -6.03% (active) | 33% | 40.8% | -35.8% (active) | 12.2% | 7.65% (active) | 31.7% | 39% | 1.88% (active) | 32.5% | -35% (active) | 71.2% | 7.42% (active) | 
NC1(N)C=CC2=C(C=C1)C1(N)C3=C(C=CC(N)(N)C=C3)N2C2(N)C3=C(C=CC(N)(N)C=C3)N1C1=C2C=CC(N)(N)C=C1 | 79.5% | 97.7% | 99.8% | 89.8% | 94.6% | 70.3% | 28.4% | 88.8% | 84.3% | 104% | 97% | 81.7% | 103% | 67.3% | 104% | 86.8% | 73.4% | 89.7% | 94.5% | 
OCCNc1nc(Nc2ccc(Cl)c(Cl)c2)nc2ccccc12 | 54.5% | 61.7% | 71% | 49.1% | 33.3% | 27.4% | 62% | 37% | 62% | -21.7% (active) | 70.9% | 2.65% (active) | 31.1% | 5.57% (active) | 16.8% | 48.6% | 75.1% | 57.9% | 29.9% | 
COc1cc(-c2cc(-c3nc4ccccc4[nH]3)[nH]n2)cc(OC)c1OC | 41% | 14.5% | 39.5% | 39.7% | 35.5% | 52.1% | 37.2% | 53.6% | 57.6% | 47.3% | 50.4% | 4.51% (active) | 28% | 66.2% | 49.2% | 72.5% | 74.8% | 44% | 39.4% | 
Cc1nnc2nc(N)[nH]n2c1=O | 103% | 111% | 105% | 109% | 113% | 66.5% | 92.8% | 99% | 98.8% | 121% | 104% | 101% | 93.9% | 129% | 117% | 103% | 114% | 98.5% | 99.2% | 
COc1ccc2nc(-c3cc(-c4cc(OC)c(OC)c(OC)c4)n[nH]3)[nH]c2c1 | 7.44% (active) | -48.9% (active) | 31.1% | -1.25% (active) | 25.2% | 22% | -15.1% (active) | 6.33% (active) | 59.5% | -20% (active) | 11.8% | -10.7% (active) | -40.4% (active) | 36.2% | 45.8% | 10.7% | 34.4% | -13.4% (active) | 9.11% (active) | 
Nc1c(C(=O)Nc2cccc(Br)c2)sc2nc3c(cc12)C(=O)CCC3 | 34% | 75.1% | 64.7% | 40.4% | 4.31% (active) | 79.3% | -20% (active) | 24.4% | 51.8% | -11.2% (active) | 1.18% (active) | 13.7% | 16.6% | 38.5% | -1.14% (active) | 62.6% | 25.5% | 68% | 35.7% | 
Cc1cc(Cl)c2c(N(C)C)cccc2n1 | 96% | 101% | 89.9% | 102% | 104% | 115% | -75.5% (active) | 100% | 102% | 105% | 106% | 59.5% | 87.2% | 92.8% | 116% | 111% | 106% | 102% | 92% | 
Cn1cc(-c2nc(-c3c[nH]c4ncccc34)cs2)c2cc(F)ccc21 | 40.8% | 62.3% | 35.1% | 65.3% | 24.6% | 13.3% | 22% | 36.3% | 41.3% | 49.4% | 64.4% | 6.15% (active) |  | 20% | 43.8% | 44.4% | 53.9% | 53.3% | 20.5% | 19.9%
Cn1cc(-c2nc(-c3c[nH]c4ncccc34)cs2)c2cc(Cl)ccc21 | 69.5% | 81.8% | 47.8% | 86% | 47% | 40.4% | 52.2% | 43% | 46.2% | 80.2% | 54.4% | 9.43% (active) |  | 55.3% | 63.4% | 65.4% | 71.7% | 56% | 42.2% | 24.4%
